Shown is part of a subset that was picked to be rich in hits.
Pf Dd2 inh – blocks in vitro growth of P. falciparum Dd2; 120,000 tested, 4.3% active; P. falciparum Dd2 growth, SYBR Green, 72 h; AID 1347417; Potency, µM (series often up to 28.9 µM), inactives show top-dose activity, negative = inhibition, usual class: inhibitors; active = well fitted inhibition curve with a large enough effect;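 note: plate controls were DMSO vehicle for no effect and reference drug for full effect; nearly all actives have a fitted effect of over 65% in size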
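Readout: SYBR Green fluorescence, 485 nm excitation, 535 nm emission, after ~16 h lysis at 37C. Before that, Dd2-infected red cells (2.5% hematocrit) grew 72 h with compound, 29 uM top final concentration.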
An asterisk follows results filed as active; i = inactive; [ ] = remark or other dose. Potency is the fitted concentration of half-maximal effect.

SMILES	Pf Dd2 inh
COc1ccccc1OCCNC(=O)C1CCCN(c2cn[nH]c(=O)c2)C1 (stereo not drawn)	3.5%
CNC(=O)N1CCc2nc(N3CCN(C)CC3)[nH]c(=O)c2CC1	16.5%[5.79 µM]
CN1c2cc(C(=O)NCc3cccc(Cl)c3)ccc2C(=O)N2CCCCCC21 (stereo not drawn)	i
CCc1noc(-c2cn(C3CCN(C(=O)c4cc(F)ccc4F)C3)nn2)n1 (stereo not drawn)	-19.5%
CCOC(=O)C1CCN(C(=O)c2nn(-c3ccc(OC)c(Cl)c3)c(=O)c3c2c2ccccc2n3C)CC1	11.2µM*
CC(c1nc(-c2ccc(Cl)cc2)nn1CC(=O)O)N1CCCC1=O (stereo not drawn)	0.3%
O=C1Nc2ccccc2CC12CCCN(Cc1ccncc1)C2 (stereo not drawn)	-20.6%
Cc1ccc(-n2ncc(C(=O)NCCCN3CCc4ccccc4C3)c2C2CCN(C(=O)OC(C)(C)C)CC2)c(C)c1	7.08µM*
CNC(=O)c1cc(-c2ccccc2F)cc2c1OCCN2Cc1cccnc1	-22.4%[44.1 µM]
CCOc1ccc(-c2nnc(SCC(=O)Nc3ccc(C)cc3C)o2)cc1	15.5%
CN1CCOc2nc(-c3ccc(Oc4ccccc4)cc3)ncc2C1=O	5.01µM*
CC[C@H]1CN(C(=O)c2ccnc(Cl)c2)CC[C@H]1CC(=O)N1CCOCC1	-0.7%[44.1 µM]
O=C(O)CCn1ncc2cc(OC3CCN(C(=O)c4cc(F)ccc4Cl)CC3)ccc21	-10.4%
COc1ccc(Cn2cc(C(=O)c3ccc(OC)cc3)c(=O)c3cc4c(cc32)OCCO4)cc1	8.91µM*
O=C(CC[C@@H]1CNC(=O)[C@@H]2C[C@H](NC(=O)c3cccc(F)c3)CN12)NC1CC1	-32.6%[44.1 µM]
O=C(NCC(c1ccc(Cl)cc1)N1CCCCC1)c1ccc(F)cc1 (stereo not drawn)	-12.6%
CCc1ccc(N2CC(c3noc(-c4ccc(OC)c(F)c4)n3)CC2=O)cc1 (stereo not drawn)	8.9%
COCCCNC(=O)c1ccc(Cn2c(SCc3cccc(C)c3)nc3cccnc32)cc1	i
O=C(CC1CCCC1)N1CCC(Cc2nc(C3CC3)n[nH]2)C1 (stereo not drawn)	-0.7%
CCOC(=O)N1CCc2c(sc3c2c(=O)n(Cc2ccccc2)c(=O)n3CC(=O)Nc2cccc(CC)c2)C1	7.08µM*
Brc1ccc2nc(-c3ccccc3)c(Nc3ccc4c(c3)OCO4)n2c1	-12.7%
OC1(c2csc(CN3CCc4ccccc4C3)n2)CCN(Cc2ccccc2F)CC1	i
COc1cccc(CCC2CCCN(C(=O)C3CCCC3)C2)c1 (stereo not drawn)	i
O=C(Cc1ccccc1Br)N1CCCN(c2cc(-c3ccc(F)cc3)[nH]n2)CC1	-2.9%
CN1C[C@@H](NC(=O)c2ccc3c(c2)OCO3)C[C@H]1c1nc(-c2ccc(Cl)cc2)no1	10µM*
SMILES	Pf Dd2 inh
COc1ccc(CN2CCC([C@@H]3CNC[C@H]3CO)CC2)cc1Cn1ccnc1	13.6%
O=C1CCN(S(=O)(=O)c2ccccc2)CCCN(C(=O)NCc2ccccc2)CCN1	1.6%
O=C(c1ccc(Cl)s1)N1CCC2(CNS(=O)(=O)c3cnccc3O2)C1 (stereo not drawn)	11.7%
Cc1nc(-c2c3n(c(=O)n(Cc4cc(F)ccc4F)c2=O)CCCCC3)no1	6.5%
O=C1CC2(CCN(CC3CCCCC3)CC2)Oc2ccccc21	-8.2%[44.1 µM]
COc1cc2c(cc1OC)C(COc1ccc3c(C)cc(=O)oc3c1)N(C(=O)c1cccc(C)c1)CC2 (stereo not drawn)	5.01µM*
CCn1nccc1C(=O)N1CCCC(c2nnnn2-c2ccccc2)C1 (stereo not drawn)	-14.3%
COC(=O)[C@H]1CN(S(C)(=O)=O)CCN1S(C)(=O)=O	33.4%[44.1 µM]
C=CCN1CCN(C(=O)C2(CCO)CC23CCOCC3)CC1 (stereo not drawn)	-0.7%
CC(C)NC(=O)N1CCC(N2CC(OCC3CC3)C23CCCCC3)CC1 (stereo not drawn)	-17.6%
Cc1cc(C)n(-c2nnc(Nc3cc(Cl)ccc3C)c3ccccc23)n1	61.2%
O=C(N[C@@H]1C[C@H](Cn2cc(CN3CCS(=O)(=O)CC3)nn2)[C@@H](O)[C@H]1O)c1cncnc1	28.2%
COc1ccc2[nH]c(C(=O)NCC(=O)N3CCCCCCNC(=O)CC3c3ccccc3)cc2c1 (stereo not drawn)	5.01µM*
OC(c1cccc(C(F)(F)F)c1)c1nc(Nc2cccc(Cl)c2)n[nH]1 (stereo not drawn)	7.94µM*
Cc1ccc(CN2CC(Oc3ccccc3C(=O)N3CCOCC3)C2)cc1C	2.82µM*
COCC(=O)NC[C@@H]1C=C(C)[C@H](CC(=O)N2CCN(C(C)=O)CC2)C[C@H]1C(C)C	i
Cc1ccc(C(=O)/C=C/c2cn(CC(O)CN3CCc4ccccc43)c3ccccc23)cc1 (stereo not drawn)	5.62µM*
O=C1N(c2ccccc2)c2ccccc2C12CCN([S+](=O)([O-])c1ccccc1)C2 (stereo not drawn)	7.94µM*
Cc1ccc(NC(=O)CCNc2c(C)nc3cnccn23)c(F)c1	i
Cc1ccc(C(=O)N2CCC3(CC2)CC(=O)Nc2ccccc2O3)cc1	1.8%
CC(C)c1ccc(CNC(=O)C2CCN(c3cc(C(F)(F)F)ncn3)CC2)cc1	76.5%
O=C(Cc1ccccc1)NC1CCN(c2cc(-c3ccccc3)[nH]n2)CC1	i
CC(=O)N[C@@H]1CN(C(=O)C2(c3ccccc3)CC2)C[C@H]1CO	21.2%
COCc1noc(CCNC(=O)c2ccc(C)c(N3CCNC3=O)c2)n1	1.1%
Cc1ccccc1NC(=O)C1CCCN(c2cn[nH]c(=O)c2)C1 (stereo not drawn)	18.3%
SMILES	Pf Dd2 inh
COc1ccccc1CNC(=O)C1CCN(C(=O)c2ncn3c2COC(c2ccccc2)C3)CC1 (stereo not drawn)	-22.7%
CCOc1ccc2c(c1)c(=O)c(S(=O)(=O)c1ccc(CC)cc1)cn2CC	-10.8%
COc1cccc(-c2noc(CC3CCN(C(=O)c4ccc(C)cc4)CC3)n2)c1	i
COCC(=O)N1CCC(O)(c2csc(CN3CCc4ccccc4C3)n2)CC1	i
CC(=O)N1CCN(CC[C@@H]2CC[C@H](O)[C@@H](C(=O)N3CCOCC3)O2)CC1	25.5%[44.1 µM]
COc1cc(NC(=O)CN2C(=O)NC3(CCCCC3)C2=O)cc(OC)c1OC	-27.1%
COCC(=O)N1CCC2(CC1)OC(=O)N(Cc1cccnc1)C2(C)c1ccccc1 (stereo not drawn)	-1.8%[44.1 µM]
Cn1c(Cn2cccn2)nnc1C1CC(NC(=O)c2cnco2)C1 (stereo not drawn)	-3.2%
CC(C)(C)c1nc(C(=O)N2CCN(c3ncccn3)CC2)n2ccncc12	5.01µM*
CCOC(=O)c1c(C)sc(-c2c(-c3cc(C)ccc3C)[nH]c3c2c(=O)n(C)c(=O)n3C)c1O	10µM*
O=C(Nc1nccs1)c1ccc2c(c1)OCCN(c1cccc(OC(F)(F)F)c1)C2	-8.2%[44.1 µM]
C[S+](=O)([O-])CCn1ncc2cc(OCc3cccc(-c4cncnc4)c3)ccc21	i
Cc1cc(C)c(NC(=O)Cn2c(=O)n(Cc3ccc(C(=O)NCc4ccc5c(c4)OCO5)cc3)c(=O)c3ccccc32)c(C)c1	i
Cn1cccc1CN1CCC2(CC1)C(=NC1CCCCC1)NC(=O)N2c1cccnc1	53.5%
CCC(=O)Nc1ccc(-c2c(-c3ccc(F)cc3)nn(-c3ccc(F)cc3)c2OC(C)=O)cc1	-23.3%

Bioassay records from PubChem BioAssay.
